In the supplement of paper PMC4466140:

B1: unnamed (peptide)
chain: FYNRTAFQLPGDARV

What follows are binders tested against AgAbp1 (assay: SPOT peptide array binding signal intensity (averaged, normalized) (arbitrary units (background-subtracted, floor 0; scale differs between SH3 domains)); higher = stronger binding of the SH3 domain to the peptide).
How it was run: (§1)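 Binding signal refers to normalized, background-subtracted spot intensity averaged over replicates, expressed in arbitrary units that differ between domains. GST-fused SH3 domains from four yeast species were incubated at 10 μg/ml overnight at 4°C on cellulose membranes of synthetic 15-mer peptides with cysteines replaced by serines. Bound protein was detected with anti-GST antibody, an HRP anti-mouse secondary and luminol, and quantified with Genespotter.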
In the case of B1, the “SPOT peptide array binding signal intensity” value is reported as 1.5.

Each binder was assayed against AgBbc1 in the same assay as above.
How it was run: as §1
With B1 the “SPOT peptide array binding signal intensity” value was 0.5.

The binders below were run against AgBem1-D1 in the same assay as above.
How it was run: as §1
In the case of B1, the “SPOT peptide array binding signal intensity” value is reported as no more than 0.

The binders below were run against AgBzz1-D1 in the same assay as above.
How it was run: as §1
For B1, the “SPOT peptide array binding signal intensity” value was 39.5.

What follows are binders tested against AgBzz1-D2 in the same assay as above.
How it was run: as §1
For B1, the “SPOT peptide array binding signal intensity” value was 39.

Each binder was assayed against AgCyk3 in the same assay as above.
How it was run: as §1
With B1 the “SPOT peptide array binding signal intensity” value was 2.

The binders below were run against AgFus1 in the same assay as above.
How it was run: as §1
In the case of B1, the “SPOT peptide array binding signal intensity” value is reported as 12.

Each binder was assayed against AgHof1 in the same assay as above.
How it was run: as §1
For B1, the “SPOT peptide array binding signal intensity” value was 12.2.

What follows are binders tested against AgHse1 in the same assay as above.
How it was run: as §1
B1 was tested, and the “SPOT peptide array binding signal intensity” value was 18.

The binders below were run against AgLsb1 in the same assay as above.
How it was run: as §1
With B1 the “SPOT peptide array binding signal intensity” value was 1140.

The binders below were run against AgLsb4 in the same assay as above.
How it was run: as §1
For B1, the “SPOT peptide array binding signal intensity” value was no more than 0.

These binders were tested against AgMyo5 in the same assay as above.
How it was run: as §1
With B1 the “SPOT peptide array binding signal intensity” value was 9.5.

What follows are binders tested against AgNbp2 in the same assay as above.
How it was run: as §1
In the case of B1, the “SPOT peptide array binding signal intensity” value is reported as no more than 0.

What follows are binders tested against AgRvs167 in the same assay as above.
How it was run: as §1
In the case of B1, the “SPOT peptide array binding signal intensity” value is reported as 1.83.

These binders were tested against AgSho1 in the same assay as above.
How it was run: as §1
In the case of B1, the “SPOT peptide array binding signal intensity” value is reported as no more than 0.

Each binder was assayed against AgSla1-D1-D2 in the same assay as above.
How it was run: as §1
In the case of B1, the “SPOT peptide array binding signal intensity” value is reported as 1.

These binders were tested against AgSla1-D3 in the same assay as above.
How it was run: as §1
B1 was tested, and the “SPOT peptide array binding signal intensity” value was 1.

The binders below were run against CaAbp1-D1 in the same assay as above.
How it was run: as §1
In the case of B1, the “SPOT peptide array binding signal intensity” value is reported as 7.

The binders below were run against CaAbp1-D2 in the same assay as above.
How it was run: as §1
In the case of B1, the “SPOT peptide array binding signal intensity” value is reported as no more than 0.

Each binder was assayed against CaBbc1 in the same assay as above.
How it was run: as §1
In the case of B1, the “SPOT peptide array binding signal intensity” value is reported as 3.

These binders were tested against CaBem1-D1 in the same assay as above.
How it was run: as §1
In the case of B1, the “SPOT peptide array binding signal intensity” value is reported as 16.

Each binder was assayed against CaBzz1-D1 in the same assay as above.
How it was run: as §1
For B1, the “SPOT peptide array binding signal intensity” value was 37.5.

These binders were tested against CaBzz1-D2 in the same assay as above.
How it was run: as §1
With B1 the “SPOT peptide array binding signal intensity” value was 30.5.

Each binder was assayed against CaCyk3 in the same assay as above.
How it was run: as §1
B1 was tested, and the “SPOT peptide array binding signal intensity” value was 5.

Each binder was assayed against CaFus1 in the same assay as above.
How it was run: as §1
B1 was tested, and the “SPOT peptide array binding signal intensity” value was 21.5.

The binders below were run against CaHof1 in the same assay as above.
How it was run: as §1
For B1, the “SPOT peptide array binding signal intensity” value was 0.5.

Each binder was assayed against CaHse1 in the same assay as above.
How it was run: as §1
With B1 the “SPOT peptide array binding signal intensity” value was 2.

These binders were tested against CaLsb1 in the same assay as above.
How it was run: as §1
B1 was tested, and the “SPOT peptide array binding signal intensity” value was 410.

What follows are binders tested against CaLsb4 in the same assay as above.
How it was run: as §1
For B1, the “SPOT peptide array binding signal intensity” value was no more than 0.

Each binder was assayed against CaMyo5 in the same assay as above.
How it was run: as §1
For B1, the “SPOT peptide array binding signal intensity” value was 13.5.

These binders were tested against CaNbp2 in the same assay as above.
How it was run: as §1
For B1, the “SPOT peptide array binding signal intensity” value was 22.

What follows are binders tested against CaRvs167 in the same assay as above.
How it was run: as §1
B1 was tested, and the “SPOT peptide array binding signal intensity” value was no more than 0.

These binders were tested against CaRvs167-3 in the same assay as above.
How it was run: as §1
B1 was tested, and the “SPOT peptide array binding signal intensity” value was 3.5.

These binders were tested against CaSho1 in the same assay as above.
How it was run: as §1
For B1, the “SPOT peptide array binding signal intensity” value was 11.5.

These binders were tested against CaSla1-D1-D2 in the same assay as above.
How it was run: as §1
B1 was tested, and the “SPOT peptide array binding signal intensity” value was no more than 0.

Each binder was assayed against CaSla1-D3 in the same assay as above.
How it was run: as §1
For B1, the “SPOT peptide array binding signal intensity” value was no more than 0.

The binders below were run against ScAbp1 in the same assay as above.
How it was run: as §1
B1 was tested, and the “SPOT peptide array binding signal intensity” value was 2.5.

What follows are binders tested against ScBbc1 in the same assay as above.
How it was run: as §1
In the case of B1, the “SPOT peptide array binding signal intensity” value is reported as 3.5.

These binders were tested against ScBem1-D1 in the same assay as above.
How it was run: as §1
For B1, the “SPOT peptide array binding signal intensity” value was 0.5.

These binders were tested against ScBzz1-D1 in the same assay as above.
How it was run: as §1
With B1 the “SPOT peptide array binding signal intensity” value was 22.

These binders were tested against ScBzz1-D2 in the same assay as above.
How it was run: as §1
For B1, the “SPOT peptide array binding signal intensity” value was 36.

What follows are binders tested against ScCyk3 in the same assay as above.
How it was run: as §1
B1 was tested, and the “SPOT peptide array binding signal intensity” value was 20.

These binders were tested against ScFus1 in the same assay as above.
How it was run: as §1
With B1 the “SPOT peptide array binding signal intensity” value was no more than 0.

What follows are binders tested against ScHof1 in the same assay as above.
How it was run: as §1
With B1 the “SPOT peptide array binding signal intensity” value was no more than 0.

These binders were tested against ScHse1 in the same assay as above.
How it was run: as §1
B1 was tested, and the “SPOT peptide array binding signal intensity” value was 61.5.

What follows are binders tested against ScLsb1 in the same assay as above.
How it was run: as §1
In the case of B1, the “SPOT peptide array binding signal intensity” value is reported as 554.

These binders were tested against ScLsb2 in the same assay as above.
How it was run: as §1
B1 was tested, and the “SPOT peptide array binding signal intensity” value was 843.

These binders were tested against ScLsb3 in the same assay as above.
How it was run: as §1
In the case of B1, the “SPOT peptide array binding signal intensity” value is reported as no more than 0.

What follows are binders tested against ScLsb4 in the same assay as above.
How it was run: as §1
In the case of B1, the “SPOT peptide array binding signal intensity” value is reported as no more than 0.

What follows are binders tested against ScMyo3 in the same assay as above.
How it was run: as §1
With B1 the “SPOT peptide array binding signal intensity” value was 40.

These binders were tested against ScMyo5 in the same assay as above.
How it was run: as §1
With B1 the “SPOT peptide array binding signal intensity” value was 12.5.

Each binder was assayed against ScNbp2 in the same assay as above.
How it was run: as §1
B1 was tested, and the “SPOT peptide array binding signal intensity” value was no more than 0.

These binders were tested against ScPex13 in the same assay as above.
How it was run: as §1
In the case of B1, the “SPOT peptide array binding signal intensity” value is reported as no more than 0.

Each binder was assayed against ScRvs167 in the same assay as above.
How it was run: as §1
With B1 the “SPOT peptide array binding signal intensity” value was no more than 0.

Each binder was assayed against ScSho1 in the same assay as above.
How it was run: as §1
For B1, the “SPOT peptide array binding signal intensity” value was 1.

Each binder was assayed against ScSla1-D1-D2 in the same assay as above.
How it was run: as §1
B1 was tested, and the “SPOT peptide array binding signal intensity” value was no more than 0.

Each binder was assayed against ScSla1-D3 in the same assay as above.
How it was run: as §1
B1 was tested, and the “SPOT peptide array binding signal intensity” value was 1.

These binders were tested against SpAbp1-D1 in the same assay as above.
How it was run: as §1
For B1, the “SPOT peptide array binding signal intensity” value was no more than 0.

Each binder was assayed against SpBbc1 in the same assay as above.
How it was run: as §1
For B1, the “SPOT peptide array binding signal intensity” value was 0.5.

What follows are binders tested against SpBzz1-D1 in the same assay as above.
How it was run: as §1
B1 was tested, and the “SPOT peptide array binding signal intensity” value was 86.

Each binder was assayed against SpBzz1-D2 in the same assay as above.
How it was run: as §1
For B1, the “SPOT peptide array binding signal intensity” value was no more than 0.

The binders below were run against SpCyk3 in the same assay as above.
How it was run: as §1
For B1, the “SPOT peptide array binding signal intensity” value was 2.

The binders below were run against SpHof1 in the same assay as above.
How it was run: as §1
For B1, the “SPOT peptide array binding signal intensity” value was 4.

The binders below were run against SpHof1-2 in the same assay as above.
How it was run: as §1
In the case of B1, the “SPOT peptide array binding signal intensity” value is reported as 1.5.

These binders were tested against SpHof1-3 in the same assay as above.
How it was run: as §1
B1 was tested, and the “SPOT peptide array binding signal intensity” value was 22.5.

Each binder was assayed against SpHse1 in the same assay as above.
How it was run: as §1
For B1, the “SPOT peptide array binding signal intensity” value was 21.5.

Each binder was assayed against SpLsb1 in the same assay as above.
How it was run: as §1
With B1 the “SPOT peptide array binding signal intensity” value was 216.

Each binder was assayed against SpLsb4 in the same assay as above.
How it was run: as §1
B1 was tested, and the “SPOT peptide array binding signal intensity” value was no more than 0.

What follows are binders tested against SpMyo1 in the same assay as above.
How it was run: as §1
For B1, the “SPOT peptide array binding signal intensity” value was 17.5.

The binders below were run against SpNbp2 in the same assay as above.
How it was run: as §1
B1 was tested, and the “SPOT peptide array binding signal intensity” value was 2.5.

The binders below were run against SpPex13 in the same assay as above.
How it was run: as §1
With B1 the “SPOT peptide array binding signal intensity” value was 2.

These binders were tested against SpRvs167 in the same assay as above.
How it was run: as §1
In the case of B1, the “SPOT peptide array binding signal intensity” value is reported as no more than 0.

Each binder was assayed against SpSla1-D1-D2 in the same assay as above.
How it was run: as §1
With B1 the “SPOT peptide array binding signal intensity” value was no more than 0.

These binders were tested against SpSla1-D3 in the same assay as above.
How it was run: as §1
In the case of B1, the “SPOT peptide array binding signal intensity” value is reported as 0.5.
